Assay outcomes from PubChem BioAssay.
Compounds with a hit are over-represented: about 27% of the library has one in this group of screens.
sEH inhibitor: inhibitors of human soluble epoxide hydrolase. 91,000 tested, 0.34% active. inhibition, % at 2 µM. recombinant human sEH enzymatic activity assay; in the data active = inhibition above about 80%
CYP2C9 inh: human CYP2C9 inhibition. CYP2C9 Supersomes, luciferin-H conversion, luminescence. inhibition, % at 5 µM. AID 777. P11712. 96,000 tested, 20% active;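 active = blocking of liver enzyme CYP2C9 beyond about 50% at 5 µM, limit read from the data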
Target sequence (P11712 whole entry, looked up): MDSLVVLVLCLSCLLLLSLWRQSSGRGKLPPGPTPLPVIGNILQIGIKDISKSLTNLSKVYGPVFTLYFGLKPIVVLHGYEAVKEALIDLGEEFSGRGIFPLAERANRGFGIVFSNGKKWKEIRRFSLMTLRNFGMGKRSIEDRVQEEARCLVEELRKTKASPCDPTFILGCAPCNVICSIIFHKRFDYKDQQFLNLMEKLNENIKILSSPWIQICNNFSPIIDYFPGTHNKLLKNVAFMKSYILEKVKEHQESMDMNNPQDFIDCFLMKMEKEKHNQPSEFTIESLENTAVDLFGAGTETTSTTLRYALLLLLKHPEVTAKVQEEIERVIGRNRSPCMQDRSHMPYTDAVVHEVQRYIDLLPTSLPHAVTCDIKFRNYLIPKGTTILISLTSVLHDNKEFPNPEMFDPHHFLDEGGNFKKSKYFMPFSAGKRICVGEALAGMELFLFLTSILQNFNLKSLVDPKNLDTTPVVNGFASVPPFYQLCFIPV
CYP2C9 act: CYP2C9 (human) activation; activation factor at 5 µM; AID 1024; P11712; recombinant CYP2C9, luciferin-H conversion, luminescence; stronger effect = higher value; factor 1 = untreated enzyme, 0 = blocked; 96,000 tested, 1.4% active;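 active = activation factor of 2 or more for CYP2C9 at a 5 µM dose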
sEH activator: soluble epoxide hydrolase (human) activation; AID 717; P34913; purified human sEH enzymatic activity, activator screen; 91,000 tested, 0.04% active; activation, % at 2 µM; in the data active = activation above about 37%
CYP2C19 inh: inhibitors of human CYP2C19; P33261; CYP2C19 Supersomes, luciferin-H EGE luminescence, 30 min; inhibition, % at 5 µM; 96,000 tested, 21% active; AID 778;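 active = CYP2C19 inhibition above a set limit at 5 µM in the primary screen, cut at about 50% in these data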
CYP2C19 activ: cytochrome P450 2C19 (human) activation; P33261; 96,000 tested, under 10 active; recombinant CYP2C19, luciferin-H EGE luminescence; stronger effect = higher value; 0 = fully inhibited enzyme, 1 = untreated enzyme; activation factor at 5 µM;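 active = activation factor of at least 2 at 5 µM in the primary screen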
Each line names hits and unclear results; the compound was inactive in the other large screens.

O=C1NC2(CCCCC2)Oc2ccccc21	none (no result: sEH inhibitor, sEH activator)
CCc1c(C(=O)Nc2ccncc2)csc1C	CYP2C9 inh 84, CYP2C19 inh 98
O=C(Nc1cccnc1)c1cccs1	none
CCCc1cc(C(=O)Nc2cc(Br)ccc2O)no1	none (no result: sEH inhibitor, sEH activator)
COC(=O)c1cc2ccc(OC)c(OC)c2c(=O)s1	CYP2C19 inh 57
O=C(CSc1nc2ccsc2c(=O)n1NC(=O)c1ccccc1)Nc1nccs1	none (no result: CYP2C9 inh, CYP2C9 act, CYP2C19 inh, CYP2C19 activ)
Cc1cc(C(=O)Nc2cccc(C(=O)O)c2)oc1C	CYP2C19 inh 66 (no result: sEH inhibitor, sEH activator)
CCC(NC(=O)c1cccc(Cn2nc(C)c([N+](=O)[O-])c2C)c1)c1ccc(C(C)C)cc1 (stereo unspecified)	none
COc1ccc(-c2noc(CSc3nnc(-c4ccncc4)n3-c3ccc(F)cc3)n2)cc1OC	CYP2C19 inh 59
CCN(c1ccc(OC)cc1)S(=O)(=O)c1ccc2c(c1)CCN2C(=O)CCC(=O)O	CYP2C9 inh 70
CS(=O)(=O)N(CC(=O)Nc1cccc(Cl)c1Cl)c1ccccc1	CYP2C9 inh 78.3
Cc1cc2ccccc2n1CCNC(=O)C1CCCC1	CYP2C9 inh 52, CYP2C19 inh 94
COc1ccc(C(C)=O)cc1CSc1nc2ccccc2o1	CYP2C9 inh 56
Cc1nc(CSc2nnc3scc(-c4ccc(Cl)cc4)n23)cs1	CYP2C19 inh 60
CCOC(=O)N1CCC(NC(=O)Cc2ccc(-n3c(=O)[nH]c4ccccc4c3=O)cc2)CC1	none (no result: CYP2C9 inh, CYP2C9 act, CYP2C19 inh, CYP2C19 activ)
CCc1nnc(SCc2ccc(OC)c(Br)c2)n1N	CYP2C19 inh 58 (no result: sEH inhibitor, sEH activator)
C#CC(C)(C)NC(=O)c1ccccc1OC	CYP2C9 act 2.4 (no result: sEH inhibitor, sEH activator)
COc1cc(OC)c(C2=NOC(C(=O)NCCc3ccccc3)C2)cc1Cl (stereo unspecified)	CYP2C19 inh 61.5
CCOc1ccc(N2CCn3c2nc2c3c(=O)n(CCc3ccccc3)c(=O)n2C)cc1	none (no result: sEH inhibitor, sEH activator)
CN(C)S(=O)(=O)c1ccc(S(=O)(=O)N(CC(=O)Nc2ccccc2)Cc2ccco2)cc1	none (no result: sEH inhibitor, sEH activator)
Cc1ccc(/C=N/NC(=O)CSCc2ccc(Cl)cc2)cc1	none
CCn1cc(C(=O)OCc2ccccc2)c(=O)c2ccc(C)nc21	none
O=C1CCCN1CN(C(=O)c1ccc2c(c1)OCO2)c1ccc(F)cc1	none (no result: sEH inhibitor, sEH activator)
O=c1c2c([nH]c3ccccc13)CCCC2	CYP2C9 act 2.4
CCC(C)NC(=O)Cc1cn(C)c2ccccc12 (stereo unspecified)	CYP2C19 inh 60
COc1ccc(OC)c(S(=O)(=O)N2c3ccccc3CC2C)c1 (stereo unspecified)	CYP2C9 inh 79.4, CYP2C19 inh 75.0
COc1ccc(-c2ccnc3nc(N4CCN(c5ccccc5)CC4)nn23)cc1	CYP2C9 inh 61
CCCCN(C)C(=O)c1coc(=O)c2ccccc12	none
COCCCn1c(SCC(=O)N2CCCC(C)C2)nnc1-c1ccco1 (stereo unspecified)	none (no result: sEH inhibitor, sEH activator)
CCn1ccc(C(=O)Nc2ccc(Cl)cn2)n1	CYP2C19 inh 67 (no result: sEH inhibitor, sEH activator)
COCCn1c(N)c(C(=O)NCC2CCCO2)c2nc3ccccc3nc21 (stereo unspecified)	none (no result: sEH inhibitor, sEH activator)
CCSc1nnnn1-c1ccccc1	none
O=C(Nc1ccc(C#Cc2ccccc2)cc1)C1CC1	CYP2C9 act 2.3
CCOc1ccccc1-c1nn2c(Cc3ccccc3)nnc2s1	CYP2C19 inh 54.4 (no result: sEH inhibitor, sEH activator)
O=C(CSc1nc2c(sc3ccccc32)c(=O)n1Cc1ccco1)NCC1CCCO1 (stereo unspecified)	CYP2C9 inh 68.1, CYP2C19 inh 50.7
O=C(C1CCN(S(=O)(=O)c2ccc3c(c2)OCCO3)CC1)N1CCc2ccccc21	none (no result: sEH inhibitor, sEH activator)
CCN(CC)C(=O)CSc1nc(C)cc(-c2cccs2)c1C#N	none
O=C(CCCCCN1C(=O)c2ccccc2C1=O)Nc1nccs1	CYP2C9 inh 56
Cc1ccc(N2C(=S)N=C(Nc3ccccc3C)C23CCOC(C)(C)C3)cc1 (stereo unspecified)	CYP2C9 inh 51
CC(=O)N(C)c1ccc(OCC(O)Cn2c3ccc(Cl)cc3c3cc(Cl)ccc32)cc1 (stereo unspecified)	CYP2C9 inh 54
COc1ccc(NC(=O)CC(=O)Nc2ccc(OC)cc2OC)c(OC)c1	none
CC(C)COC(=O)Cn1cnc2ccc(Br)cc2c1=O	CYP2C9 inh 56, CYP2C19 inh 91
CC(=O)c1nn(-c2cccc(Br)c2)cc1C(=O)c1ccc(C)cc1	CYP2C9 inh 60.8
c1ccc(CCc2nn3c(C4COc5ccccc5O4)nnc3s2)cc1 (stereo unspecified)	none (no result: sEH inhibitor, sEH activator)
COc1ccc(C)cc1NC(=O)c1cc2ccccc2cc1OCC(=O)NCc1ccco1	none
Cc1ccc2nc(N3CCN(Cc4ccc(F)cc4)C3=O)c(C)cc2c1	none
CC(=O)c1ccc(NC(=O)CCNS(=O)(=O)c2cccc3nonc23)cc1	none (no result: sEH inhibitor, sEH activator)
c1ccc(Cc2nnc3sc(-c4ccccn4)nn23)cc1	CYP2C9 inh 63.4, CYP2C19 inh 92.5
Cc1onc(-c2c(F)cccc2Cl)c1C(=O)OCC(=O)Nc1c(C)n(C)n(-c2ccccc2)c1=O	none (no result: sEH inhibitor, sEH activator)
Cc1ccc(Oc2ccc3c(c2)C(=O)N(c2ccc(S(=O)(=O)Nc4nccs4)cc2)C3=O)cc1	CYP2C9 inh 64
O=C(O)CC1(c2ccccc2)C(=O)c2ccccc2C1=O	none (no result: sEH inhibitor, sEH activator)
COc1ccccc1NC(=O)C(NC(=O)OC(C)(C)C)C(C)OCc1ccccc1 (stereo unspecified)	none
Cc1ccc(C(=O)Nc2c(C(=O)N3CCOCC3)cnn2-c2ccccc2)cc1	none
COc1cccc(C(=O)Oc2cc3c4c(c2)C(C)=CC(C)(C)N4C(=O)C3=O)c1	none
O=C1NC2(CCCc3ccccc32)C(=O)N1Cc1nnc(-c2ccccc2Br)o1 (stereo unspecified)	none
CCOC(=O)C(C)Sc1ncc(OC)c(=O)[nH]1 (stereo unspecified)	none
O=C(NCc1cccc(Cl)c1)c1cccc(C(F)(F)F)c1	CYP2C19 inh 62
C=CCNc1cnn(CC(C)=O)c(=O)c1Br	none
O=C(CSc1nc2ccccc2c(=O)[nH]1)N1CCCCCC1	none
CSCCC(NC=C1C(=O)OC(C)(C)OC1=O)C(=O)O (stereo unspecified)	none
COc1ccc(CNC(=O)C(C#N)c2nc3ccccc3nc2N2CCN(C)CC2)cc1 (stereo unspecified)	CYP2C19 inh 58
Cc1ccc(/C=C/C(=O)c2c(C)cc(C)[nH]c2=O)cc1	CYP2C19 inh 89
CCc1ccccc1N1C(=O)C2CC(C)=C(C)CC2C1=O (stereo unspecified)	CYP2C9 inh 51.4
CN(C)S(=O)(=O)N(Cc1ccc(Br)cc1)c1ccccc1	CYP2C19 inh 85.9
CC1=C(C(=O)OCC2CCCO2)C(c2cccc(C(F)(F)F)c2)C2=C(CC(c3ccco3)CC2=O)N1 (stereo unspecified)	CYP2C9 inh 88, CYP2C19 inh 94
Cn1c2ccccc2c(=O)n2c(=O)c3ccccc3cc12	CYP2C9 inh 56, CYP2C19 inh 68
O=S(=O)(Nc1nc2ccccc2nc1NCC1CCCO1)c1cccs1 (stereo unspecified)	CYP2C9 inh 92.1
